Consider 40 compounds from PubChem BioAssay.

Calls of active or inactive are those of the source.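 The calls were made as follows: active = inhibition above 54%, about 3 SD of non-fluorescent compounds; inactive = the rest.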

In this assay the target is AP-2 complex subunit beta (Homo sapiens) (UniProt P63010). Nature of the assay: inhibitors of arrestin peptide binding to AP2, pilot screen, biochemical, validation set, GST-AP2 beads, flow cytometry (AID 504541).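 Also: AP2 carries R879A mutation and is captured from E. coli lysate; bead-bound FITC arrestin peptide fluorescence measuring arrestin peptide binding to AP2; 0% = DMSO wells and 100% = excess unlabeled arrestin peptide control.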 The note with it: FITC arrestin peptide, at 10 µM, hits give high values, AP2 beta2 appendage fragment, R879A mutant. For orientation: A flow cytometer gives signals particle by particle.
Sequence of AP-2 complex subunit beta (Homo sapiens) (P63010 whole entry, looked up, the tested form may be a part, one chain of several): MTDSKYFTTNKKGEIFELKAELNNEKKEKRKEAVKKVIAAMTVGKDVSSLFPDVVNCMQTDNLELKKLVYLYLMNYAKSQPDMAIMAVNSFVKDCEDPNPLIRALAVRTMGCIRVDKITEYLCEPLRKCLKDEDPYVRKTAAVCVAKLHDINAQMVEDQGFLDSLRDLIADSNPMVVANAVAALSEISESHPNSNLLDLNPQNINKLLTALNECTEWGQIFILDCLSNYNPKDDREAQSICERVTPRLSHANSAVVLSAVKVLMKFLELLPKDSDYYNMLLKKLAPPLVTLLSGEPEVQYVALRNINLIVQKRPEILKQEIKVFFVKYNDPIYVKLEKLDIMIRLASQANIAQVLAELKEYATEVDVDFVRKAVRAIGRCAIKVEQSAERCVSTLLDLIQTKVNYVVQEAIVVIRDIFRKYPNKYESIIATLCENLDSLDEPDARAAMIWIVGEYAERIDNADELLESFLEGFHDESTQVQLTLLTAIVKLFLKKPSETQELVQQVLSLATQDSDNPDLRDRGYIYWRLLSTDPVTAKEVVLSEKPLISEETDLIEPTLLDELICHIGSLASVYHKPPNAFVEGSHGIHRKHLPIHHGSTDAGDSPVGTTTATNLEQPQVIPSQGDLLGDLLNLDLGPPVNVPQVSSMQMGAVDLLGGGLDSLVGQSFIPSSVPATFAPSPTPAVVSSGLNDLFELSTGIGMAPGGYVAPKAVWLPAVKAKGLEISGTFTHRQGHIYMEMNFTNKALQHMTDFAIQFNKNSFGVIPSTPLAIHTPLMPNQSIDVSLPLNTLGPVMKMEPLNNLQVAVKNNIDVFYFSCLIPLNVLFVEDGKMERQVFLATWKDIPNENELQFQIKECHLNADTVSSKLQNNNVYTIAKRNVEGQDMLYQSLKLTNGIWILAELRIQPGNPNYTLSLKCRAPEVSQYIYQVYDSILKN
In the case of `CCC(C)NCCOc1ccc(C(C)(C)c2ccccc2)cc1` (stereo not given), the inhibition was -12.2% (inactive).

As for `O=C(NCc1ccc(N2CCCC2=O)cc1)c1ccc(F)cc1`, the inhibition was 6.32% (inactive).

As for `CC1(C)O[C@@H]2C[C@H]3[C@@H]4C[C@H](F)C5=CC(=O)CC[C@]5(C)[C@H]4[C@@H](O)C[C@]3(C)[C@]2(C(=O)CO)O1`, the inhibition was -4.49% (inactive).

In the case of `N/C(=N\OC(=O)CCCOc1ccc(Cl)cc1Cl)c1ccncc1`, the inhibition was 3.28% (inactive).

As to `COCCCN1C(=O)/C(=C\c2cccs2)C(C(=O)OC)=C1C`, the inhibition was -12% (inactive).

Consider `Cc1ccc2nc(C)c3c(c2c1)OC(C(C)(Cl)Br)C3` (stereo not given), for which the inhibition is -1.65% (inactive).

Consider `CC12COC3(C(=O)Nc4ccc(F)cc4)CC1CCC32C` (stereo not given), for which the inhibition is -2.28% (inactive).

For `Cc1ccnc(NS(=O)(=O)c2ccc(N)cc2)n1`, the inhibition is -0.12% (inactive).

Take `CC1(C)CC(=O)c2cnc(NC(=O)C3CCCC3)nc2C1`: the inhibition is -7.26% (inactive).

As for `COc1ccc(CCN2CNc3c(c(=O)n(C)c(=O)n3C)C2)cc1OC`, the inhibition is -4.43% (inactive).

In the case of `O=C(O)CCCc1ccccc1`, the inhibition is -6% (inactive).

As to `CCCNCC(O)COc1ccccc1C(=O)CCc1ccccc1` (stereo not given), the inhibition was -4.07% (inactive).

In the case of `COc1ccc(C(=O)O)cc1F`, the inhibition is 15.5% (inactive).

`COc1cc(C)nc(-n2nc(C)cc2OC)n1`: the inhibition was 2.91% (inactive).

As for `CCCCCCC(=O)N(O)C1CC(=O)N(Cc2ccccc2)C1=O` (stereo not given), the inhibition was 6.86% (inactive).

With `CC(=O)N1CCN(c2ccc(NC(=O)/C=C/c3ccccc3)cc2)CC1`, the inhibition is -6.59% (inactive).

As for `Cc1ccc(Nc2ncccc2C(=O)O)cc1C`, the inhibition is -7.34% (inactive).

In the case of `CCCCCCCC(=O)OCC(O)CO` (stereo not given), the inhibition is -8.36% (inactive).

Regarding `CSCCC(NC(C)=O)C(=O)Oc1ccc2c3c(c(=O)oc2c1)CCCC3` (stereo not given), the inhibition is 17.4% (inactive).

For `CC(C)CN1CCN(Cc2ccc(C#CC(C)(C)O)cc2)CC1CCO` (stereo not given), the inhibition was 29.9% (inactive).

For `Cc1nc(C2CC(=O)OC23CCCCC3)cs1` (stereo not given), the inhibition was -1.27% (inactive).

On to `CO[C@H]1C=CO[C@@]2(C)Oc3c(C)c(O)c4c(O)c(c(C=NN5CCN(C)CC5)c(O)c4c3C2=O)NC(=O)C(C)=CC=C[C@H](C)[C@H](O)[C@@H](C)[C@@H](O)[C@@H](C)[C@H](OC(C)=O)[C@@H]1C`, for which the inhibition was -2.48% (inactive).

On to `COc1cccc(-n2cc(CNCc3c(C(=O)N(C)C)nc4ccc(Cl)cn34)cn2)c1`, for which the inhibition was -5.56% (inactive).

In the case of `S=C(c1ccc2c(c1)OCO2)N1CCCCC1`, the inhibition was 34.2% (inactive).

Turning to `CC(C)Oc1ccc2c(=O)c(-c3ccccc3)coc2c1`, the inhibition was 2.38% (inactive).

Take `CCn1cc(CN2N=C(C)CC2c2ccccc2)c(C)n1` (stereo not given): the inhibition is -1.16% (inactive).

Take `CCCCOc1ccc(C(=O)CCN2CCCCC2)cc1`: the inhibition was -10.4% (inactive).

As to `NCCCC(N)(C(=O)O)C(F)F` (stereo not given), the inhibition is 13.1% (inactive).

Take `C[N+](C)(C)CCOP(=O)([O-])OC[C@H](O)CO`: the inhibition was -6.21% (inactive).

As to `O=C(O)C1CCN(C(=O)COc2ccc3c4c(c(=O)oc3c2)CCC4)CC1`, the inhibition was -5% (inactive).

Turning to `COc1ccc(OC)c(S(=O)(=O)N2CCCc3ccccc32)c1`, the inhibition was 2.15% (inactive).

For `COc1ccc2[nH]c(=O)c3c(c2c1)OC(C)(C)C=C3`, the inhibition was -1.86% (inactive).

Turning to `CCN1CCN(C(=S)c2ccc(OC)cc2)CC1`, the inhibition was -10.4% (inactive).

For the compound `C=CCOc1ccc(C(=O)CC)cc1OC`, the inhibition is -8.48% (inactive).

Take `CCc1cccc2c3c([nH]c12)C(CC)(CC(=O)O)OCC3` (stereo not given): the inhibition was -11.4% (inactive).

Consider `COc1ccc(OC(C)C(=O)Nc2ccccc2F)cc1` (stereo not given), for which the inhibition was -5.67% (inactive).

`CCCC(=O)Nc1ccccc1NC(C)=O`: the inhibition is -1.46% (inactive).

Take `O=C(O)CCCCCCNC(=O)c1cncc(O)c1`: the inhibition is 12.7% (inactive).

For the compound `COc1ccc(Br)cc1C(=O)Nc1ccc(C(=O)O)cc1`, the inhibition is -7.7% (inactive).

Turning to `CC[N+]1(CC)CC2=Cc3ccccc3CC2C1` (stereo not given), the inhibition was 43.9% (inactive).

Usually inhibition stands for the drop in the measured response relative to a control, in per cent.
